Assay results from the supplement of paper PMC6992640.

test system: HCI01 (cells of a triple-negative basal-like breast cancer xenograft); experiment: cell viability of combination (% of vehicle); higher = less cytotoxic; conditions: 1 µM; 72 h; partner dose: 10 nM
Experimental: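 PDX cells were treated for 72 h with each drug at 1 µM plus afatinib (10 nM; 1 µM for WHIM30). Luciferase viability is expressed as percent of vehicle.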

Going from `COc1ccc(CN2CCN(C(c3ccc(F)cc3)c3ccc(F)cc3)CC2)c(OC)c1OC.Cl.Cl` [Lomerizine HCl] + CN(C)C/C=C/C(=O)Nc1cc2c(Nc3ccc(F)c(Cl)c3)ncnc2cc1O[C@H]1CCOC1 [Afatinib] to `COc1cc2c(Oc3ccc4[nH]c(C)cc4c3F)ncnc2cc1OCCCN1CCCC1` [Cediranib (AZD217)] + CN(C)C/C=C/C(=O)Nc1cc2c(Nc3ccc(F)c(Cl)c3)ncnc2cc1O[C@H]1CCOC1 [Afatinib], the “cell viability of combination” value falls from 57.7 to 47.5.

First: CO[C@H]1C[C@@H]2CC[C@@H](C)[C@@](O)(O2)C(=O)C(=O)N2CCCC[C@H]2C(=O)O[C@H]([C@H](C)C[C@@H]2CC[C@@H](O)[C@H](OC)C2)CC(=O)[C@H](C)/C=C(\C)[C@@H](O)[C@@H](OC)C(=O)[C@H](C)C[C@H](C)/C=C/C=C/C=C/1C [Rapamycin (Sirolimus)] + CN(C)C/C=C/C(=O)Nc1cc2c(Nc3ccc(F)c(Cl)c3)ncnc2cc1O[C@H]1CCOC1 [Afatinib]
Second: CC[C@H](C)[C@H]1O[C@]2(CC[C@@H]1C)C[C@@H]1C[C@@H](C/C=C(\C)[C@@H](O[C@H]3C[C@H](OC)[C@@H](O[C@H]4C[C@H](OC)[C@@H](O)[C@H](C)O4)[C@H](C)O3)[C@@H](C)/C=C/C=C3\CO[C@@H]4[C@H](O)C(C)=C[C@@H](C(=O)O1)[C@]34O)O2 [Ivermectin] + CN(C)C/C=C/C(=O)Nc1cc2c(Nc3ccc(F)c(Cl)c3)ncnc2cc1O[C@H]1CCOC1 [Afatinib]
The “cell viability of combination” value of the first is higher: 51 for the first, 46 for the second.

Compared with `COC(=O)C1=C(C)NC(C)=C(C(=O)OCCN(C)Cc2ccccc2)C1c1cccc([N+](=O)[O-])c1.Cl` (configuration not stated) [Nicardipine HCl] + CN(C)C/C=C/C(=O)Nc1cc2c(Nc3ccc(F)c(Cl)c3)ncnc2cc1O[C@H]1CCOC1 [Afatinib], `CCOC(=O)c1c(CSc2ccccc2)n(C)c2cc(Br)c(O)c(CN(C)C)c12.Cl` [Arbidol HCl] + CN(C)C/C=C/C(=O)Nc1cc2c(Nc3ccc(F)c(Cl)c3)ncnc2cc1O[C@H]1CCOC1 [Afatinib] is lower in “cell viability of combination” value: 58.7 for the first, 55.3 for the second.

First: COC(=O)NC(C(=O)N1CCCC1c1ncc(-c2ccc(-c3ccc(-c4cnc(C5CCCN5C(=O)C(NC(=O)OC)C(C)C)[nH]4)cc3)cc2)[nH]1)C(C)C (configuration not stated) + CN(C)C/C=C/C(=O)Nc1cc2c(Nc3ccc(F)c(Cl)c3)ncnc2cc1O[C@H]1CCOC1 [Afatinib]
Second: CC(C)c1nc(N(C)S(C)(=O)=O)nc(-c2ccc(F)cc2)c1C=CC(O)CC(O)CC(=O)[O-].CC(C)c1nc(N(C)S(C)(=O)=O)nc(-c2ccc(F)cc2)c1C=CC(O)CC(O)CC(=O)[O-].[Ca+2] (configuration not stated) [Rosuvastatin Calcium] + CN(C)C/C=C/C(=O)Nc1cc2c(Nc3ccc(F)c(Cl)c3)ncnc2cc1O[C@H]1CCOC1 [Afatinib]
The “cell viability of combination” value of the first is lower: 48.3 for the first, 51.4 for the second.

Going from `CC(C)CC(NC(=O)C(NC(=O)c1cccc(-c2ccccc2)n1)C(C)O)B(O)O` (configuration not stated) + CN(C)C/C=C/C(=O)Nc1cc2c(Nc3ccc(F)c(Cl)c3)ncnc2cc1O[C@H]1CCOC1 [Afatinib] to `CC1(C)Cc2c(-c3ccccc3)c(-c3ccc(Cl)cc3)c(CC(=O)O)n2C1` [Licofelone] + CN(C)C/C=C/C(=O)Nc1cc2c(Nc3ccc(F)c(Cl)c3)ncnc2cc1O[C@H]1CCOC1 [Afatinib], the “cell viability of combination” value rises from 34.1 to 66.1.

Going from `CCCCCCCCc1ccc(CCC(N)(CO)CO)cc1.Cl` [Fingolimod (FTY720)] + CN(C)C/C=C/C(=O)Nc1cc2c(Nc3ccc(F)c(Cl)c3)ncnc2cc1O[C@H]1CCOC1 [Afatinib] to `COC1=C(OC)C(=O)C(CCCCCCCCCCO)=C(C)C1=O` [Idebenone] + CN(C)C/C=C/C(=O)Nc1cc2c(Nc3ccc(F)c(Cl)c3)ncnc2cc1O[C@H]1CCOC1 [Afatinib], the “cell viability of combination” value rises from 53.7 to 58.8.

Going from `C=CC(=O)N1CCC(Oc2cc3c(Nc4ccc(Cl)c(Cl)c4F)ncnc3cc2OC)CC1` [Poziotinib] + CN(C)C/C=C/C(=O)Nc1cc2c(Nc3ccc(F)c(Cl)c3)ncnc2cc1O[C@H]1CCOC1 [Afatinib] to `COc1cc(Nc2c(C#N)cnc3cc(OCCCN4CCN(C)CC4)c(OC)cc23)c(Cl)cc1Cl` [Bosutinib (SKI-606)] + CN(C)C/C=C/C(=O)Nc1cc2c(Nc3ccc(F)c(Cl)c3)ncnc2cc1O[C@H]1CCOC1 [Afatinib], the “cell viability of combination” value falls from 42.9 to 40.3.

First: CC(NCCCc1cccc(C(F)(F)F)c1)c1cccc2ccccc12.Cl (configuration not stated) [Cinacalcet HCl] + CN(C)C/C=C/C(=O)Nc1cc2c(Nc3ccc(F)c(Cl)c3)ncnc2cc1O[C@H]1CCOC1 [Afatinib]
Second: Cc1cn(-c2cc(NC(=O)c3ccc(C)c(Nc4nccc(-c5cccnc5)n4)c3)cc(C(F)(F)F)c2)cn1 [Nilotinib(AMN-107)] + CN(C)C/C=C/C(=O)Nc1cc2c(Nc3ccc(F)c(Cl)c3)ncnc2cc1O[C@H]1CCOC1 [Afatinib]
The “cell viability of combination” value of the first is higher: 58.1 for the first, 45.9 for the second.

Going from `CNC(=O)c1cc(Oc2ccc(NC(=O)Nc3ccc(Cl)c(C(F)(F)F)c3)c(F)c2)ccn1.Cl` [Regorafenib hydrochloride] + CN(C)C/C=C/C(=O)Nc1cc2c(Nc3ccc(F)c(Cl)c3)ncnc2cc1O[C@H]1CCOC1 [Afatinib] to `COc1ncc(-c2ccc3nccc(-c4ccnnc4)c3c2)cc1NS(=O)(=O)c1ccc(F)cc1F` + CN(C)C/C=C/C(=O)Nc1cc2c(Nc3ccc(F)c(Cl)c3)ncnc2cc1O[C@H]1CCOC1 [Afatinib], the “cell viability of combination” value falls from 52 to 28.7.

Going from `C#Cc1cccc(Nc2ncnc3cc(OCCOC)c(OCCOC)cc23)c1.Cl` [Erlotinib Hydrochloride] + CN(C)C/C=C/C(=O)Nc1cc2c(Nc3ccc(F)c(Cl)c3)ncnc2cc1O[C@H]1CCOC1 [Afatinib] to `C#Cc1cccc(Nc2ncnc3cc(OCCOC)c(OCCOC)cc23)c1` [Erlotinib] + CN(C)C/C=C/C(=O)Nc1cc2c(Nc3ccc(F)c(Cl)c3)ncnc2cc1O[C@H]1CCOC1 [Afatinib], the “cell viability of combination” value falls from 47.7 to 41.1.

First: Br.Cc1ccc(Sc2ccccc2N2CCNCC2)c(C)c1 + CN(C)C/C=C/C(=O)Nc1cc2c(Nc3ccc(F)c(Cl)c3)ncnc2cc1O[C@H]1CCOC1 [Afatinib]
Second: Cl.Fc1ccc(C2CCNCC2COc2ccc3c(c2)OCO3)cc1 (configuration not stated) [Paroxetine HCl] + CN(C)C/C=C/C(=O)Nc1cc2c(Nc3ccc(F)c(Cl)c3)ncnc2cc1O[C@H]1CCOC1 [Afatinib]
The “cell viability of combination” value of the first is lower: 49.7 for the first, 52.3 for the second.

Going from `Clc1ccc(C(Cn2ccnc2)OCc2c(Cl)cccc2Cl)c(Cl)c1.O=[N+]([O-])O` (configuration not stated) [Isoconazole nitrate] + CN(C)C/C=C/C(=O)Nc1cc2c(Nc3ccc(F)c(Cl)c3)ncnc2cc1O[C@H]1CCOC1 [Afatinib] to `CC(O)C(=O)O.CCOc1ccc2nc3cc(N)ccc3c(N)c2c1.O` [Ethacridine lactate monohydrate] + CN(C)C/C=C/C(=O)Nc1cc2c(Nc3ccc(F)c(Cl)c3)ncnc2cc1O[C@H]1CCOC1 [Afatinib], the “cell viability of combination” value falls from 63.8 to 52.5.

First: CCCSc1nc(NC2CC2c2ccc(F)c(F)c2)c2nnn(C3CC(OCCO)C(O)C3O)c2n1 (configuration not stated) [Ticagrelor] + CN(C)C/C=C/C(=O)Nc1cc2c(Nc3ccc(F)c(Cl)c3)ncnc2cc1O[C@H]1CCOC1 [Afatinib]
Second: CC(Oc1cc(-c2cnn(C3CCNCC3)c2)cnc1N)c1c(Cl)ccc(F)c1Cl [(R)-Crizotinib] + CN(C)C/C=C/C(=O)Nc1cc2c(Nc3ccc(F)c(Cl)c3)ncnc2cc1O[C@H]1CCOC1 [Afatinib]
The “cell viability of combination” value of the first is lower: 57.8 for the first, 66 for the second.

Compared with `CCC(=C(c1ccccc1)c1ccc(OCCN(C)C)cc1)c1ccccc1.O=C(O)CC(O)(CC(=O)O)C(=O)O` [Tamoxifen Citrate] + CN(C)C/C=C/C(=O)Nc1cc2c(Nc3ccc(F)c(Cl)c3)ncnc2cc1O[C@H]1CCOC1 [Afatinib], `CN(C(=O)CN(CCO)CC(=O)N(C)C(C)(C)Cc1ccccc1)C(C)(C)Cc1ccccc1` [Oxethazaine] + CN(C)C/C=C/C(=O)Nc1cc2c(Nc3ccc(F)c(Cl)c3)ncnc2cc1O[C@H]1CCOC1 [Afatinib] is lower in “cell viability of combination” value: 65 for the first, 49.1 for the second.

Going from `CCN(CC)CCCC(C)Nc1ccnc2cc(Cl)ccc12.O=P(O)(O)O.O=P(O)(O)O` (configuration not stated) [Chloroquine diphosphate] + CN(C)C/C=C/C(=O)Nc1cc2c(Nc3ccc(F)c(Cl)c3)ncnc2cc1O[C@H]1CCOC1 [Afatinib] to `CN(C)CC=CC(=O)Nc1cc2c(Nc3ccc(F)c(Cl)c3)ncnc2cc1OC1CCOC1.O=C(O)C=CC(=O)O.O=C(O)C=CC(=O)O` (configuration not stated) [Afatinib dimaleate] + CN(C)C/C=C/C(=O)Nc1cc2c(Nc3ccc(F)c(Cl)c3)ncnc2cc1O[C@H]1CCOC1 [Afatinib], the “cell viability of combination” value rises from 44.6 to 50.8.

Compared with `Cl.Cl.O=C1c2c(O)ccc(O)c2C(=O)c2c(NCCNCCO)ccc(NCCNCCO)c21` [Mitoxantrone HCl] + CN(C)C/C=C/C(=O)Nc1cc2c(Nc3ccc(F)c(Cl)c3)ncnc2cc1O[C@H]1CCOC1 [Afatinib], `Nc1ccc2cc3ccc([NH3+])cc3nc2c1.Nc1ccc2cc3ccc([NH3+])cc3nc2c1.O=S(=O)([O-])[O-]` [Proflavine Hemisulfate] + CN(C)C/C=C/C(=O)Nc1cc2c(Nc3ccc(F)c(Cl)c3)ncnc2cc1O[C@H]1CCOC1 [Afatinib] is lower in “cell viability of combination” value: 61.6 for the first, 59.6 for the second.
